# Assay: basal HepG2 mitochondrial membrane potential changes, profiling panel, cell-based, JC-1 fluorescence, 24 h, 100 nL compound (AID 1167); also: test concentration not given here
# Conditions: higher = more signal
row,SMILES,z-score
1,COc1ccc([Si](C)(C)[C@@H]2[C@@H](CC(=O)N3Cc4ccccc4C[C@H]3CO)O[C@]3(C(=O)N(Cc4ccc(N5C(=O)c6cccc7cccc5c67)cc4)c4ccccc43)[C@H]2C)cc1,1.15
2,[N-]=[N+]=Nc1ccccc1C[C@@]1(C(=O)NCCN2CCOCC2)N=C(c2ccc(OCCCO)cc2)O[C@@H]1c1ccccc1N=[N+]=[N-],-0.112
3,CC1=C2[C@@H](CCc3ccccc3)OB(O)C[C@@H]2[C@@H]2C(=O)N(Cc3ccccc3)C(=O)[C@@H]2C1,-0.999
4,CC1CC/C=C\[C@H]2OC34C=CCN(Cc5ccccc5)C(=O)[C@H]3N(C(CO)C(C)C)C(=O)[C@@H]4C2C(=O)O1 (stereo partly specified),-0.213
5,COc1cccc(C)c1NC(=O)O[C@H]1[C@H](OC(=O)Nc2ccc3c(c2)OCO3)[C@@H](OC(=O)Nc2ccc3c(c2)OCO3)[C@@H](OC)O[C@@H]1CO,-0.445
6,Cc1ccccc1C(O)C1C=CC2C(=O)NC(=O)C2N1Nc1ccccn1 (stereo unspecified),-0.831
7,CCCCC(=C=CC[C@H](O)c1ccc(OCCO)cc1)CCO,-1.25
8,CC(c1ccccc1)C(O)C1C=CC2C(=O)N(C)C(=O)C2N1Nc1ccccc1 (stereo unspecified),-0.624
9,C=CCC(OC(C)=O)[C@@H]1[C@@H](N(Cc2ccc(-c3cccc(C(F)(F)F)c3)o2)C(=O)Cc2ccc(OC)cc2)c2cc(OCCCO)ccc2N1C(=O)c1ccc(-c2ccccc2)cc1 (stereo partly specified),3.55
10,Cc1ccc(S[C@]2(C(=O)NC(C)C)CC(=O)N(Cc3cc(C(F)(F)F)cc(C(F)(F)F)c3)[C@@H]2c2ccc(CO)cc2)cc1,-0.387
11,CCOC(=O)C[C@H]1[C@H](OC(=O)c2cc3ccccc3oc2=O)[C@@H](NC(=O)CC(C)C)c2cc(OCCCO)ccc2N1C(=O)c1ccc2ccccc2n1,-0.858

# Source: PubChem BioAssay
